Measurements as given in PubChem BioAssay (NCATS).
Results filed as inconclusive are left out. Active and inactive are the calls of the source. Unless noted, the call rests on the fitted dose curve; in most records, active means well fitted curve in the direction sought with a large enough effect; inconclusive means small, poorly fitted or top-dose-only effect, or another doubt; inactive means no such curve, though single readings can be large; an effect the other way counts as inactive or inconclusive.

How the values were obtained:
[1] = target: Glucocorticoid receptor (Homo sapiens) (UniProt P04150); test: qHTS assay for small molecule agonists of glucocorticoid receptor signaling (AID 588532; active means well fitted curve in the direction sought with a large enough effect in the signal ratio, with a control signal flat; the % refers to the signal ratio;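 further: 100% = dexamethasone at 0.1 µM and 0% = DMSO only wells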); details: HeLa MMTV-bla, beta-lactamase ratio, agonist, 18 h; stronger effect = higher value; percent of dexamethasone control, DMSO zero
Glucocorticoid receptor (Homo sapiens), sequence (P04150 whole entry, looked up): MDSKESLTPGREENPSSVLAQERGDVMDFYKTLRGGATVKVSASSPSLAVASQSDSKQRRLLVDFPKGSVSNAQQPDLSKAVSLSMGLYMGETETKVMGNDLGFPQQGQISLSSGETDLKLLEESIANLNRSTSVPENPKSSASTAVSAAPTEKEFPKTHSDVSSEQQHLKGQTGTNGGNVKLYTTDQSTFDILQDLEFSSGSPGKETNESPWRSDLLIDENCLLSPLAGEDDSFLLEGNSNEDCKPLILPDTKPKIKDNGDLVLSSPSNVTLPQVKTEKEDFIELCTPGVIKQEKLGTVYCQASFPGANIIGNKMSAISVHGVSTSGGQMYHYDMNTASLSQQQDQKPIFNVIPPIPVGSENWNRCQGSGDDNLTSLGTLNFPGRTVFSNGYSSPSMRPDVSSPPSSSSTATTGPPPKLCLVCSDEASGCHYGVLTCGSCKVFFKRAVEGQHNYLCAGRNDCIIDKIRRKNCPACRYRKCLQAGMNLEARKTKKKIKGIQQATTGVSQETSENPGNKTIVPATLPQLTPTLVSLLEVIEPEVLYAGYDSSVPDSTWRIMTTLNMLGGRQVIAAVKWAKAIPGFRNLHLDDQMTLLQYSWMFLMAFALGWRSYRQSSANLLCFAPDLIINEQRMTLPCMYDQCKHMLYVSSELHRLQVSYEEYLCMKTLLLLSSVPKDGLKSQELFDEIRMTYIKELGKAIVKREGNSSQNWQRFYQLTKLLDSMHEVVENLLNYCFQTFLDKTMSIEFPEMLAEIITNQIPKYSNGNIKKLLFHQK
How it was run: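 HeLa GRE-bla reporter cells; 18 h compound exposure at 37 C; 2 h CCF4 loading at room temperature; fluorescence at 460 and 530 nm; EC50 by Hill equation.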

[2] = qHTS assay for small molecule antagonists of peroxisome proliferator-activated receptor delta signaling (AID 588535); details: HEK293T PPARd-UAS-bla, beta-lactamase FRET ratio, 18 h; 460 nm channel;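 further: cells co-treated with a PPAR-delta agonist as stimulator during compound exposure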
How it was run: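 Beta-lactamase reporter read-out (405 nm excitation, 460/530 nm emission) after CCF4 loading for 2 hrs at RT. HEK293T PPAR-delta-UAS-bla cells, 2% charcoal/dextran FBS, compounds for 18 hrs at 37 C. Hill fit gave IC50 and efficacy.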

[3] = target: Peroxisome proliferator-activated receptor gamma (Homo sapiens) (UniProt P37231); test: qHTS assay for small molecule agonists of peroxisome proliferator-activated receptor gamma signaling (AID 588536; active means well fitted curve in the direction sought with a large enough effect in the signal ratio, with a control signal flat, not every such curve was filed as active; the % refers to the signal ratio;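 further: 0% = DMSO basal wells and 100% = rosiglitazone at 2 µM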); details: HEK293 PPARg-UAS-bla, beta-lactamase ratio, 16 h, percent of rosiglitazone response, DMSO as zero; series mostly up to 76.7 µM
Peroxisome proliferator-activated receptor gamma (Homo sapiens), sequence (P37231 whole entry, looked up): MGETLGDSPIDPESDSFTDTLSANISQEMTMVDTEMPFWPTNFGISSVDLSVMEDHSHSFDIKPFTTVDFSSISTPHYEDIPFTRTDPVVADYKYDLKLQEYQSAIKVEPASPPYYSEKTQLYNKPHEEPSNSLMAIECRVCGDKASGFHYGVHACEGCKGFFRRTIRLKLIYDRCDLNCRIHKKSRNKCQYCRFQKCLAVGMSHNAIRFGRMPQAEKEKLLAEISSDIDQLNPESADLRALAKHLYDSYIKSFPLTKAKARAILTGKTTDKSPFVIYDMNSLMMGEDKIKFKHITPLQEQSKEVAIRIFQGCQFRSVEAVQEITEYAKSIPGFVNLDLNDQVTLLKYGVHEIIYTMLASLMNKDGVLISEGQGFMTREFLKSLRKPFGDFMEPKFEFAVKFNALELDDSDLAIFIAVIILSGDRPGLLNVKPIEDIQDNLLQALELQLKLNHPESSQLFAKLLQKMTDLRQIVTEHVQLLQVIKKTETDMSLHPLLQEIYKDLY
How it was run: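 This is an agonist-mode beta-lactamase reporter assay in HEK293 PPAR-gamma-UAS-bla cells with 1% charcoal/dextran FBS. Compound titrations ran 16 h at 37 C before CCF4 detection. EC50 and efficacy are Hill fits scaled to 2 uM rosiglitazone (100%) and DMSO basal.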

[4] = target: Peroxisome proliferator-activated receptor gamma (Homo sapiens) (UniProt P37231); test: qHTS assay for small molecule antagonists of peroxisome proliferator-activated receptor gamma signaling (AID 588537; active means well fitted inhibition curve with a large enough effect in the signal ratio, with a control signal flat, not every such curve was filed as active; the % refers to the signal ratio;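 further: reporter cells co-stimulated with 50 nM rosiglitazone agonist during compound treatment; % of control where 0% means no effect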); details: HEK293 PPARg-UAS-bla, beta-lactamase ratio, antagonist mode; series mostly up to 76.8 µM
How it was run: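 Read-out: CCF4 fluorescence (ex 405, em 460/530 nm) after 2 h at RT. Cells were HEK293 carrying a UAS-bla reporter and treated 16 h at 37 C with compound plus rosiglitazone (50 nM final). Normalized to rosiglitazone and DMSO.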

[5] = qHTS assay for small molecule agonists of retinoid X receptor alpha signaling (AID 588544; calls by dose curve;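 on activation: 0% = DMSO basal wells and 100% = reference agonist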); details: HEK293T RXRa-UAS-bla, beta-lactamase reporter, 18 h; 530 nm emission
[6] = target: Retinoic acid receptor RXR-alpha (Homo sapiens) (UniProt P19793); test: as above; details: HEK293T RXRa-UAS-bla, beta-lactamase reporter, 18 h; series mostly up to 76.7 µM
Retinoic acid receptor RXR-alpha (Homo sapiens), sequence (P19793 whole entry, looked up): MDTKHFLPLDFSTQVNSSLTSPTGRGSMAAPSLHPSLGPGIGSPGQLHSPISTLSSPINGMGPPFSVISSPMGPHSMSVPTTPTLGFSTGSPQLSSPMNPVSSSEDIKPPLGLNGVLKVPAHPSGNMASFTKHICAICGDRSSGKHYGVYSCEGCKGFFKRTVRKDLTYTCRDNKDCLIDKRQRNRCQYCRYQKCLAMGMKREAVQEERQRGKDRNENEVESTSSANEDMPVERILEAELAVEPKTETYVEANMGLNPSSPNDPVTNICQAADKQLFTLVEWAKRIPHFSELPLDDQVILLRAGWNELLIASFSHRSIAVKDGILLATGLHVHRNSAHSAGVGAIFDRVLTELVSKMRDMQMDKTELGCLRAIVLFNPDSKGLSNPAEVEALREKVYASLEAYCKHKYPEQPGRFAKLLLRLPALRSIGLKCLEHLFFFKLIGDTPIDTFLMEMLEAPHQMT

[7] = target: Thyroid hormone receptor beta (Homo sapiens) (UniProt P10828); test: qHTS assay for small molecule agonists of thyroid hormone receptor beta signaling (AID 588545; calls by dose curve); details: TR-UAS-bla GripTite HEK 293, beta-lactamase ratio, agonist mode, 18 h; series mostly up to 76.7 µM
Thyroid hormone receptor beta (Homo sapiens), sequence (P10828 whole entry, looked up): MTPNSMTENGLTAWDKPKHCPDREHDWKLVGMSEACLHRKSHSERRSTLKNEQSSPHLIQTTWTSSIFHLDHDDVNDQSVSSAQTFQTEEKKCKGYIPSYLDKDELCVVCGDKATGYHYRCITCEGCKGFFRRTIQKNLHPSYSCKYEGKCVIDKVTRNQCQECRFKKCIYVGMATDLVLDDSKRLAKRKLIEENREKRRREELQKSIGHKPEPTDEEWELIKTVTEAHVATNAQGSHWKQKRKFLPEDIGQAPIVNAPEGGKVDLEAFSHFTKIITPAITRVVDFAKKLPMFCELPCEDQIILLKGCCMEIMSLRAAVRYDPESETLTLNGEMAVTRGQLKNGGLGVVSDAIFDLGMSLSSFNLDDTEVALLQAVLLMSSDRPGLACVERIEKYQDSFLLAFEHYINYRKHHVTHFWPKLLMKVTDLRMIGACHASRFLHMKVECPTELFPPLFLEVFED
How it was run: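 Agonist activity was read as beta-lactamase CCF4 fluorescence (405 ex, 460/530 em), scaled between DMSO (0%) and 10 nM T3 (100%), then Hill-fitted for EC50 and efficacy. HEK 293 TR-UAS-bla cells in 2% charcoal/dextran FBS medium were exposed 18 h at 37 C.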

[8] = target: Thyroid hormone receptor beta (Homo sapiens) (UniProt P10828); test: qHTS assay for small molecule antagonists of thyroid hormone receptor beta signaling (AID 588547; active means well fitted inhibition curve with a large enough effect in the signal ratio, with a control signal flat, not every such curve was filed as active; the % refers to the signal ratio;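 further: cells stimulated with 0.4 nM T3 agonist during compound exposure; on the % scale 0 is the no-effect control and ±100 the full control effect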); details: TR-UAS-bla HEK293, beta-lactamase ratio, antagonist mode, 18 h
How it was run: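 TR-UAS-bla GripTite HEK293 cells in 2% charcoal/dextran FBS medium; compounds 0.59 nM to 92 uM with T3 at 0.4nM final, 18 h at 37 C. Beta-lactamase read by CCF4 fluorescence (460/530 nm); Hill fits gave IC50 and efficacy.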

[9] = qHTS assay for small molecule activators of the p53 signaling pathway (AID 651743; active means well fitted activation curve with a large enough effect in the signal ratio, not every such curve was filed as active; the % refers to the signal ratio; further: % of control where 0% means no effect); details: HCT-116 p53RE-bla, beta-lactamase FRET ratio, 16 h; activation: stronger effect = higher value
How it was run: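 Reporter: beta-lactamase driven by p53 response elements, stably integrated in HCT-116 cells. Cells seeded at 4,000/well, 5 h preincubation, compound (DMSO) 16 h at 37 C; B/G FRET substrate 2 h RT; fluorescence intensity read.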

[10] = qHTS assay for environmental chemicals that activate the Aryl hydrocarbon Receptor (AhR) signaling pathway (AID 651777); details: 1A2-DRE human hepatoma cells, luciferase, 24 h; activation: stronger effect = higher value; further: % of control where 0% means no effect; nearly all actives have a fitted effect of over 15% in size
How it was run: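 AhR activation is scored as a rise in luciferase from a stable DRE–CYP1A2 promoter construct in human hepatoma cells. Treatment lasts 24 hr at 37 C; detection uses One-Glo after 30 min at room temperature.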

[11] = target: Peroxisome proliferator-activated receptor alpha (Homo sapiens) (UniProt Q07869); test: qHTS assay for small molecule agonists of the peroxisome proliferator-activated receptor alpha (PPARalpha) signaling pathway (AID 651778); details: PathHunter PPARalpha complementation, chemiluminescence, 6 h; max response: stronger effect = higher value; further: potency means the concentration at half of the fitted maximal effect; on max response: % of control where 0% means no effect
Peroxisome proliferator-activated receptor alpha (Homo sapiens), sequence (Q07869 whole entry, looked up, the tested form may be a part): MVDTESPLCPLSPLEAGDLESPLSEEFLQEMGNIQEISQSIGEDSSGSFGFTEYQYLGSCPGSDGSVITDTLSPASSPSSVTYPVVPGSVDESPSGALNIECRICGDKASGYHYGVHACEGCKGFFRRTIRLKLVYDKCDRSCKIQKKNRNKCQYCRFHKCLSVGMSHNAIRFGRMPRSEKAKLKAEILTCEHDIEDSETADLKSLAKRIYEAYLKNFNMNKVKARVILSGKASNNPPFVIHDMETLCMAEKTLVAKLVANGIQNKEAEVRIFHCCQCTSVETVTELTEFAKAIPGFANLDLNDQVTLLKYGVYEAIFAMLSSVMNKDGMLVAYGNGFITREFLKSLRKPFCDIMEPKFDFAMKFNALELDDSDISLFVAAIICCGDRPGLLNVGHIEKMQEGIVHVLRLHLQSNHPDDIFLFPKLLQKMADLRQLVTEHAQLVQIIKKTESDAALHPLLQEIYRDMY
How it was run: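 Enzyme-fragment complementation assay in which ligand-bound PPARalpha translocates and forms an active enzyme that generates chemiluminescence. Cells were plated overnight, exposed to compound for 6 hr at 37 C, and then given detection reagent for 60 min at room temperature.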

[12] = qHTS assay for small molecule agonists of the antioxidant response element (ARE) signaling pathway measured by Nrf2-dependant transcriptional activity (AID 720636; active means well fitted curve in the direction sought with a large enough effect in the repeat runs; an effect the other way counts as inactive or inconclusive;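 further: HepG2 cells with an ARE-driven luciferase reporter; % of control where 0% means no effect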); details: ARE-luc HepG2, Nrf2 luciferase reporter, 16 h; series mostly up to 92.4 µM
How it was run: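 First, ARE-luc HepG2 cells attached for 6 hr at 37 C in 1% dialyzed FBS medium. Next, compound or DMSO was added and incubated 16 hr. Finally, ONE-Glo reagent was added and luminescence measured after 30 min.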

[13] = qHTS assay for small molecule agonists of the antioxidant response element (ARE) signaling pathway measured by Nrf2-dependant transcriptional activity - cell viability counter screen (AID 720653; active means well fitted curve in the direction sought with a large enough effect in the repeat runs; an effect the other way counts as inactive or inconclusive; further: on the % scale 0 is the no-effect control and ±100 the full control effect); details: ARE-bla HepG2 viability, CellTiter-Glo ATP luminescence, 16 h; max response: stronger effect = lower value
How it was run: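 ARE-bla HepG2 cells treated with compounds for 16 h at 37C; this counter screen measures viability as intracellular ATP by CellTiter-Glo luminescence after 30 min at room temperature.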

[14] = qHTS assay for cell viability of HEK293 cells (AID 743288); details: ATP luminescence (CellTiter-Glo), 18 h; max response: stronger effect = lower value; further: on the % scale 0 is the no-effect control and ±100 the full control effect; nearly all actives have a fitted effect of over 50% in size
How it was run: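 Quantitative high-throughput screen: compounds were pinned onto parental HEK293 cells (2,000 per well) after a minimum 5 h settling at 37 C, incubated 18 h at 37 C, and intracellular ATP measured by luciferase luminescence.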

[15] = qHTS assay for cell viability of the p53RE-bla HCT-116 cell line (AID 743292); details: p53RE-bla HCT-116 viability, ATP luminescence, 16 h; series mostly up to 95 µM; further: on the % scale 0 is the no-effect control and ±100 the full control effect; nearly all actives have a fitted effect of over 55% in size
How it was run: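 Quantitative high-throughput format: compounds in DMSO were pinned onto p53RE-bla HCT-116 cells (4,000/well) and incubated 16 h at 37 C. Total intracellular ATP, read by CellTiter-Glo luminescence, reflects viable cell number.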

[16] = target: Nuclear receptor subfamily 1 group I member 2 (Rattus norvegicus) (UniProt Q9R1A7); test: qHTS assay for small molecule activators of the rat pregnane X receptor (rPXR) signaling pathway (AID 651751; call rule not given here; further: 0% is about no effect); details: rPXR reporter cells, luciferase (One-Glo), 24 h
Nuclear receptor subfamily 1 group I member 2 (Rattus norvegicus), sequence (Q9R1A7 whole entry, looked up): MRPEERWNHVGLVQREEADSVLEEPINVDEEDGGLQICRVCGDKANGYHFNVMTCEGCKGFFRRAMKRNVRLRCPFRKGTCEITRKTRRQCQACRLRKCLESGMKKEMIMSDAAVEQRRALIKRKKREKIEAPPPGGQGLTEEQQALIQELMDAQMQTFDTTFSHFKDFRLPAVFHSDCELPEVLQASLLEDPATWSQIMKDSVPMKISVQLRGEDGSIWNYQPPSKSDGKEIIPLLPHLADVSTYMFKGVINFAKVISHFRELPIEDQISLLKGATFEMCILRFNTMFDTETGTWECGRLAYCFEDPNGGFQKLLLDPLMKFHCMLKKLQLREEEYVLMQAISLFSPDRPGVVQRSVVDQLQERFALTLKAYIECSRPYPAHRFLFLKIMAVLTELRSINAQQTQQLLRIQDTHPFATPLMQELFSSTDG

[17] = qHTS assay for small molecule activators of the human pregnane X receptor (PXR) signaling pathway (AID 720659; call rule not given here; further: 0% is about no effect); details: DPX-2 HepG2 CYP3A4-luciferase, 24 h; series mostly up to 92.3 µM
[18] = qHTS assay for small molecule antagonists of retinoid X receptor alpha signaling (AID 588546; active means well fitted inhibition curve with a large enough effect in the signal ratio, with a control signal flat, not every such curve was filed as active; the % refers to the signal ratio;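 further: cells stimulated with 9-cis-retinoic acid as agonist; on the % scale 0 is the no-effect control and ±100 the full control effect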); details: HEK293T RXRa-UAS-bla, beta-lactamase ratio, antagonist mode; measured here: W530 green channel, cytotoxicity proxy
How it was run: (§1)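 Beta-lactamase reporter inhibition, read as CCF4 fluorescence ratio (ex 405, em 460/530 nm) after 2 h at RT. HEK293T UAS-bla cells, 2500/well, were stimulated with 9-cis-RA at 500 or 100 nM final alongside test compound for 18 h at 37 C.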

[19] = target: Retinoic acid receptor RXR-alpha (Homo sapiens) (UniProt P19793); test: as above; details: HEK293T RXRa-UAS-bla, beta-lactamase ratio, antagonist mode
How it was run: as §1

[20] = qHTS assay for small molecule activators of the nuclear factor-kappa B (NF-kB) signaling pathway (AID 651749; active means well fitted activation curve with a large enough effect in the signal ratio; the % refers to the signal ratio; further: % of control where 0% means no effect); details: NF-kB-bla ME-180 cells, beta-lactamase FRET ratio, 16 h; activation: stronger effect = higher value
How it was run: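 NF-kB-bla ME-180 cells, 2,000/well; 23 nL compound or DMSO pinned; 16 hr, 37C/5% CO2; beta-lactamase FRET read-out.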

C=C(C)C(=O)OCC[N+](C)(C)C
inactive: activation [1] -7.03% | outcome [3] | Potency [4] | Potency [6] | Potency [7] | activity change % (negative = inhibition) [8] 5.25% | activation [9] 0.0876% | activation [10] -2.41% | max response [11] -2.12% | Potency [12] | max response [13] 1.93% | max response [14] -15.2% | Potency [15] | max response [16] 0.4% | outcome [17]
8.9%: max response [2]
7.2%: max response [5]

CO[Si](CCCOCC1CO1)(OC)OC (centres undefined)
-16.2%: max response [5]
-4.61%: max response [18]
active: Potency [11] 39.8 µM
inactive: activation [1] -3.61% | outcome [3] | Potency [4] | Potency [6] | Potency [7] | max response [19] -3% | activity change % (negative = inhibition) [8] 7.57% | activation [9] 1.09% | activation [20] -2.38% | activation [10] -0.88% | Potency [12] | max response [13] -2.05% | max response [14] -2.39%
37.6%: max response [2]

COC(=O)CSc1cc(N=c2sc(=O)n3n2CCCC3)c(F)cc1Cl
inactive: activation [1] -2.45% | outcome [3] | Potency [4] | Potency [7] | activation [10] -2.58% | max response [11] 0.865% | Potency [12] | max response [13] 8.69% | max response [14] 4.83%

CCCCC(CC)COC(=O)/C=C\C(=O)OCC(CC)CCCC (centres undefined)
1.27%: max response [5]
inactive: activation [1] -2.45% | outcome [3] | Potency [6] | max response [19] 1.08% | activation [9] -1.03% | activation [20] 0.118% | activation [10] 0.172% | max response [11] -0.882% | Potency [12] | max response [13] -2.59% | max response [14] -2.82% | Potency [15] | max response [16] -1.19% | outcome [17]
-16.2%: max response [18]
14.1%: max response [2]

C=C[Si](C)(C)O[Si](C)(C)C=C
inactive: outcome [3] | Potency [4] | Potency [6] | Potency [7] | max response [19] -0.957% | activity change % (negative = inhibition) [8] 3.28% | activation [9] -3.83% | activation [20] -0.794% | activation [10] -1.78% | max response [11] -1.71% | Potency [12] | max response [13] -2.71% | max response [14] -5.1% | max response [16] 0.719% | outcome [17]
11.5%: max response [5]
-11.2%: max response [18]

OCc1cccc(Oc2ccccc2)c1
-8.28%: max response [5]
inactive: outcome [3] | Potency [6] | Potency [7] | max response [19] 9.52% | activity change % (negative = inhibition) [8] 9.19% | activation [9] -1.52% | activation [20] 2.29% | activation [10] 1.11% | max response [11] -0.0897% | Potency [12] | max response [14] 2.32% | Potency [15] | max response [16] -3.09% | outcome [17]
-14.1%: max response [18]
-2.37%: max response [2]
